Laboratory results: PubChem BioAssay AID1159580 (chemical genetic matrix, 2015)
Screen size: about 5,500 compounds; about 2,000 (36%) were called active. Roughly 18% stayed inconclusive and do not appear here. No stated cut-off is given here; in the data, active means normalized growth mostly below about 0.91 (no sharp cut-off); inconclusive means no clear call, values can overlap the other calls; inactive means mostly above about 0.92. The list shows a part of the results.

Experiment: chemical genetic growth profiling, strain panel (AID 1159580);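 further: tested at 20 µM; growth read once vehicle control cultures reached saturation at 30 °C; 1 = growth at the plate median or of vehicle wells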
Conditions: growth OD

Measured: normalized growth

Cc1occc(=O)c1/C=C/O
inactive: S. cerevisiae deletion strains, locus YBR021W, strain FUR4, stronger effect = lower value 0.994 | S. cerevisiae deletion strains, locus YBR229C, strain ROT2, stronger effect = lower value 1 | S. cerevisiae deletion strains, locus YCL029C, strain bik1, stronger effect = lower value 1.02 | S. cerevisiae deletion strains, locus YDL035C, strain GPR1, stronger effect = lower value 0.999 | S. cerevisiae deletion strains, locus YDL074C, strain BRE1, stronger effect = lower value 1.01 | S. cerevisiae deletion strains, locus YDL101C, strain DUN1, stronger effect = lower value 1 | S. cerevisiae deletion strains, locus YDL134C, strain PPH21, stronger effect = lower value 0.997 | S. cerevisiae deletion strains, locus YDL185W, strain tfp1, stronger effect = lower value 1.03 | S. cerevisiae deletion strains, locus YDL192W, strain arf1, stronger effect = lower value 1.02 | S. cerevisiae deletion strains, locus YDR101C, strain arx1, stronger effect = lower value 0.989 | S. cerevisiae deletion strains, locus YDR150W, strain NUM1, stronger effect = lower value 0.999 | S. cerevisiae deletion strains, locus YDR162C, strain NBP2, stronger effect = lower value 0.991 | S. cerevisiae deletion strains, locus YDR318W, strain mcm21, stronger effect = lower value 1.01 | S. cerevisiae deletion strains, locus YDR388W, stronger effect = lower value 1.01 | S. cerevisiae deletion strains, locus YDR502C, strain sam2, stronger effect = lower value 0.995 | S. cerevisiae deletion strains, locus YEL061C, strain CIN8, stronger effect = lower value 1 | S. cerevisiae deletion strains, locus YER110C, stronger effect = lower value 1.02 | S. cerevisiae deletion strains, locus YER155C, strain BEM2, stronger effect = lower value 0.996 | S. cerevisiae deletion strains, locus YER167W, strain BCK2, stronger effect = lower value 0.996 | S. cerevisiae deletion strains, locus YGL078C, strain dbp3, stronger effect = lower value 1.03 | S. cerevisiae deletion strains, locus YGL086W, strain mad1, stronger effect = lower value 0.989 | S. cerevisiae deletion strains, locus YGL248W, strain PDE1, stronger effect = lower value 0.995 | S. cerevisiae deletion strains, locus YGR078C, strain PAC10, stronger effect = lower value 0.996 | S. cerevisiae deletion strains, locus YGR135W, strain pre9, stronger effect = lower value 1.02 | S. cerevisiae deletion strains, locus YGR252W, strain gcn5, stronger effect = lower value 0.985 | S. cerevisiae deletion strains, locus YHR030C, strain SLT2, stronger effect = lower value 1 | S. cerevisiae deletion strains, locus YHR079C, strain IRE1 (second series), stronger effect = lower value 1.02 | S. cerevisiae deletion strains, locus YHR094C, strain hxt1, stronger effect = lower value 1.01 | S. cerevisiae deletion strains, locus YHR129C, strain ARP1, stronger effect = lower value 1 | S. cerevisiae deletion strains, locus YHR200W, strain rpn10, stronger effect = lower value 1.01 | S. cerevisiae deletion strains, locus YIL066C, strain RNR3, stronger effect = lower value 1 | S. cerevisiae deletion strains, locus YIL073C, strain SPO22, stronger effect = lower value 1.03 | S. cerevisiae deletion strains, locus YIL125W, strain kgd1, stronger effect = lower value 1.01 | S. cerevisiae deletion strains, locus YIR030C, strain dcg1, stronger effect = lower value 1.01 | S. cerevisiae deletion strains, locus YJL095W, strain BCK1, stronger effect = lower value 0.989 | S. cerevisiae deletion strains, locus YJL134W, strain LCB3, stronger effect = lower value 1.01 | S. cerevisiae deletion strains, locus YJL168C, strain set2, stronger effect = lower value 1.01 | S. cerevisiae deletion strains, locus YJL187C, strain SWE1 (second series), stronger effect = lower value 0.998 | S. cerevisiae deletion strains, locus YJR043C, strain POL32, stronger effect = lower value 0.991 | S. cerevisiae deletion strains, locus YJR075W, strain HOC1, stronger effect = lower value 0.995 | S. cerevisiae deletion strains, locus YKL009W, strain mrt4, stronger effect = lower value 1.01 | S. cerevisiae deletion strains, locus YKL068W, stronger effect = lower value 1.01 | S. cerevisiae deletion strains, locus YKL085W, strain MDH1 (second series), stronger effect = lower value 1.02 | S. cerevisiae deletion strains, locus YKL085W, strain MDH1, stronger effect = lower value 1.02 | S. cerevisiae deletion strains, locus YKL190W, strain CNB1, stronger effect = lower value 1.01 | S. cerevisiae deletion strains, locus YKR001C, strain vps1, stronger effect = lower value 1.01 | S. cerevisiae deletion strains, locus YLR039C, strain RIC1, stronger effect = lower value 1.02 | S. cerevisiae deletion strains, locus YLR058C, strain SHM2, stronger effect = lower value 1 | S. cerevisiae deletion strains, locus YLR102C, strain apc9, stronger effect = lower value 1.01 | S. cerevisiae deletion strains, locus YLR262C, strain YPT6, stronger effect = lower value 1.07 | S. cerevisiae deletion strains, locus YLR268W, strain sec22, stronger effect = lower value 1.01 | S. cerevisiae deletion strains, locus YLR330W, strain CHS5, stronger effect = lower value 1 | S. cerevisiae deletion strains, locus YLR342W, strain FKS1 (second series), stronger effect = lower value 1.01 | S. cerevisiae deletion strains, locus YLR371W, strain rom2, stronger effect = lower value 1.02 | S. cerevisiae deletion strains, locus YLR418C, strain cdc73, stronger effect = lower value 0.977 | S. cerevisiae deletion strains, locus YML016C, strain PPZ1, stronger effect = lower value 1 | S. cerevisiae deletion strains, locus YML032C, strain rad52, stronger effect = lower value 1.01 | S. cerevisiae deletion strains, locus YML124C, strain tub3, stronger effect = lower value 1.01 | S. cerevisiae deletion strains, locus YMR078C, strain ctf18, stronger effect = lower value 1 | S. cerevisiae deletion strains, locus YMR223W, strain ubp8, stronger effect = lower value 0.997 | S. cerevisiae deletion strains, locus YMR263W, strain SAP30, stronger effect = lower value 0.999 | S. cerevisiae deletion strains, locus YMR307W, strain GAS1, stronger effect = lower value 1.02 | S. cerevisiae deletion strains, locus YNL067W, strain RPL9B, stronger effect = lower value 0.993 | S. cerevisiae deletion strains, locus YNL153C, strain GIM3, stronger effect = lower value 0.994 | S. cerevisiae deletion strains, locus YNL233W, strain BNI4, stronger effect = lower value 0.974 | S. cerevisiae deletion strains, locus YNL250W, strain rad50, stronger effect = lower value 1.01 | S. cerevisiae deletion strains, locus YNL271C, strain bni1, stronger effect = lower value 1.04 | S. cerevisiae deletion strains, locus YNL298W, strain CLA4, stronger effect = lower value 1.02 | S. cerevisiae deletion strains, locus YNL307C, strain MCK1, stronger effect = lower value 1.02 | S. cerevisiae deletion strains, locus YNR052C, strain pop2, stronger effect = lower value 1.01 | S. cerevisiae deletion strains, locus YOL006C, strain TOP1, stronger effect = lower value 0.981 | S. cerevisiae deletion strains, locus YOL012C, strain htz1 0.887 | S. cerevisiae deletion strains, locus YOL147C, strain pex11, stronger effect = lower value 1.01 | S. cerevisiae deletion strains, locus YOR061W, strain CKA2, stronger effect = lower value 1.01 | S. cerevisiae deletion strains, locus YOR069W, strain VPS5, stronger effect = lower value 1 | S. cerevisiae deletion strains, locus YOR136W, strain idh2, stronger effect = lower value 1.02 | S. cerevisiae deletion strains, locus YOR144C, strain elg1, stronger effect = lower value 1.01 | S. cerevisiae deletion strains, locus YOR184W, strain ser1, stronger effect = lower value 1 | S. cerevisiae deletion strains, locus YOR316C, strain cot1, stronger effect = lower value 1.03 | S. cerevisiae deletion strains, locus YPL241C, strain CIN2, stronger effect = lower value 1 | S. cerevisiae deletion strains, locus YPR119W, strain clb2, stronger effect = lower value 1.02 | S. cerevisiae deletion strains, locus YPR141C, strain kar3, stronger effect = lower value 1.02 | S. cerevisiae deletion strains, locus YPR163C, strain tif3, stronger effect = lower value 0.994 | S. cerevisiae deletion strains, locus YPR167C, strain met16, stronger effect = lower value 1.02 | S. cerevisiae deletion strains, strain wtn01, stronger effect = lower value 1.03 | S. cerevisiae strains, strain wild type, stronger effect = lower value 1.01
